HCV inh = qHTS Assay for Inhibitors of Hepatitis C Virus (HCV) | Potency, µM (top dose mostly 41.8 µM), for the others: at the top dose activity change, negative = inhibition, hits mostly inhibitors | 340,000 compounds, 3.4% hits | AID 651820, 2012 | Huh7.5.1 HCVcc-Cre infection, luciferase reporter, 44 h; active = well fitted inhibition curve with a large enough effect; inconclusive = small, poorly fitted or top-dose-only effect, or another doubt; inactive = no such curve, though single readings can be large or run the other way
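Luciferase read-out (15 sec integration) after a 15 min room-temperature substrate step quantifies HCVcc-Cre infection. Cells, 1,000 per well, had compound added 4 h post-plating, then virus at ~0.5 moi, and were cultured 44 h.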
Lassa entry inh = qHTS for Inhibitors of binding or entry into cells for Lassa Virus | Lassa virus pseudotype entry inhibition, cell reporter | 300,000 compounds, 1.2% hits | Potency, µM (titrated, usually from 37.9 µM), for the others: at the highest dose activity change, negative = inhibition, most hits filed as inhibitors; calls by dose curve; tested in HEK293 cells; note: nearly all actives have a fitted effect of over 50% in size
Vaccinia Venus = qHTS for Stage-Specific Inhibitors of Vaccinia Orthopoxvirus: Venus Reporter Primary qHTS. Vaccinia virus Venus reporter expression, fluorescence. Potency, µM (highest dose often 36.5 µM), inactives show at the top dose activity change, negative = inhibition, most hits filed as inhibitors. 330,000 compounds, 0.46% hits. AID 720580, 2013; calls by dose curve; tested in A549 cells; note: nearly all actives have a fitted effect of over 30% in size
Vaccinia mCherry = qHTS for Stage-Specific Inhibitors of Vaccinia Orthopoxvirus: mCherry Reporter Primary qHTS; Vaccinia virus mCherry reporter infection, fluorescence; 310,000 compounds, 0.63% hits; AID 720579, 2013; Potency, µM (top dose mostly 36.5 µM), for the others: top-dose activity change, negative = inhibition, actives largely listed as inhibitors; calls by dose curve; tested in A549 cells; note: nearly all actives have a fitted effect of over 35% in size
MARV entry inh = qHTS for inhibitors of binding or entry into cells for Marburg Virus; Potency, µM (series often up to 37.8 µM), for inactives: at the top dose activity change, negative = inhibition, most hits filed as inhibitors; Marburg virus pseudotyped entry inhibition, cell reporter; 300,000 compounds, 1.8% hits; calls by dose curve; tested in HEK293 cells
The depositor's hits bear a star; ! = a repeat was not active; [ ] = dose if it differs, or a comment. The list is not random: actives were taken first. Their share in the collection is about 4.6%. % is set by controls: 0 for no effect and ±100 for the full control effect; potency is the fitted concentration of half-maximal effect.

What do the screens show for `Cc1ccc(N/C=C/C(=O)c2cccs2)cc1C`?
HCV inh: inconclusive; Lassa entry inh: 10µM*; Vaccinia Venus: -14%; Vaccinia mCherry: -7%; MARV entry inh: inconclusive

What do the screens show for `Cc1ccc(NC(=O)c2ccccc2F)cc1S(=O)(=O)N1CCCCCC1`?
HCV inh: inconclusive; Lassa entry inh: inconclusive; Vaccinia Venus: -22%; Vaccinia mCherry: -29%; MARV entry inh: -24%[46.1 µM]

What do the screens show for `O=C1NN(c2ccccc2)C(=O)C1=Cc1ccccc1O`?
Vaccinia Venus: -10%; Vaccinia mCherry: inactive

How did CCCCCC(=O)N1C[C@@H](O)[C@H](n2cc(-c3ccc(F)cc3)nn2)C[C@H]1c1ccc(OC)cc1 do in these assays?
Lassa entry inh: 11%[46.1 µM]

How did COc1ccccc1NS(=O)(=O)c1ccc(C)c(NC(=O)c2ccc(S(=O)(=O)N3CCCCCC3)cc2)c1 do in these assays?
HCV inh: 7.9µM*; Lassa entry inh: -13%; Vaccinia Venus: -26%; Vaccinia mCherry: -30%; MARV entry inh: inconclusive

What do the screens show for `CCN(CC)C(=O)CSc1nc2cc3c(cc2c(=O)n1Cc1ccco1)OCO3`?
HCV inh: 10µM*; Lassa entry inh: -5%; Vaccinia Venus: -9%; Vaccinia mCherry: inactive; MARV entry inh: 0%

What do the screens show for `C=CS(=O)(=O)N(Cc1ccccc1)[C@H](CO)CC(C)C`?
HCV inh: 19%; Vaccinia Venus: 1.1µM*; Vaccinia mCherry: inconclusive

How did Cc1ccc(C(C#N)c2ccc3c(C(F)(F)F)cc(C(F)(F)F)nc3n2)cc1 (configuration not stated) do in these assays?
HCV inh: 10µM*; Lassa entry inh: inconclusive; Vaccinia Venus: -24%; Vaccinia mCherry: inconclusive; MARV entry inh: -12%

Results for COc1ccccc1-c1nc(-c2ccccn2)no1 ?
HCV inh: inconclusive; Vaccinia Venus: -8%; Vaccinia mCherry: -10%

Results for COc1ccc(N(CC(=O)N2CCN(c3ccc(Cl)cc3)CC2)S(=O)(=O)c2c(C)noc2C)cc1 ?
HCV inh: 11µM*

What do the screens show for `Cc1csc(NC(=O)c2cn3ccccc3n2)n1`?
HCV inh: 4%; Lassa entry inh: 4µM*; Vaccinia Venus: -6%; Vaccinia mCherry: 0%; MARV entry inh: inconclusive

How did Cc1[nH]c2ccccc2c1CCN(Cc1cccnc1)C(=S)Nc1cccc(F)c1 do in these assays?
HCV inh: 16µM*; Lassa entry inh: inconclusive; Vaccinia Venus: -20%; Vaccinia mCherry: -29%; MARV entry inh: inconclusive

Results for COCCSc1nnc(NC(=O)CCS(=O)(=O)c2ccccc2)s1 ?
HCV inh: inconclusive; Lassa entry inh: -11%; Vaccinia Venus: -28%; Vaccinia mCherry: inconclusive; MARV entry inh: 11µM*

What do the screens show for `COCC1CCCN(C(=O)c2cc(COc3ccc4ncccc4c3)on2)C1` (configuration not stated)?
HCV inh: 1µM*; Lassa entry inh: inconclusive; Vaccinia Venus: -15%; Vaccinia mCherry: -7%; MARV entry inh: inconclusive

Results for Cc1ccc(CNC(=O)c2ccc3c(c2)N(Cc2ccccc2Cl)C(=O)CS3)cc1 ?
Lassa entry inh: 1%[46.1 µM]; Vaccinia Venus: -10%; Vaccinia mCherry: -13%; MARV entry inh: -26%[46.1 µM]

What do the screens show for `CCOC(=O)c1ccc2nc(C)c3c(c2c1)OC(C)C3` (configuration not stated)?
HCV inh: 10µM*; Lassa entry inh: -26%; Vaccinia Venus: -20%; MARV entry inh: -5%

Results for O=C(Nc1ccc2oc(-c3ccncc3)nc2c1)c1ccc(F)cc1 ?
HCV inh: 22µM*; Lassa entry inh: -5%; Vaccinia Venus: -7%; Vaccinia mCherry: -12%; MARV entry inh: -6%

Results for Cc1cc(F)ccc1O[C@H]1C=C[C@@H](c2ccc3c(c2)OCO3)O[C@H]1CO ?
MARV entry inh: 14%[14.2 µM]

Results for CN1CCCCC1C(=O)N1CCC(Oc2cccc(CN3CCN(c4ccccn4)CC3)c2)CC1 (configuration not stated) ?
Vaccinia Venus: -3%; Vaccinia mCherry: -10%

Results for O=C1NCCN2CCC[C@H]12 ?
MARV entry inh: 19%

What do the screens show for `O=C(Nc1ccn(CCCNCc2ccccc2)c(=O)n1)OCc1ccccc1`?
HCV inh: 0.56µM*; Vaccinia Venus: inconclusive; Vaccinia mCherry: -20%

What do the screens show for `FC(F)(F)c1cc(-c2ccccc2)nc(N2CCOCC2)n1`?
HCV inh: 8.9µM*; Lassa entry inh: -18%; Vaccinia Venus: -22%; Vaccinia mCherry: -26%; MARV entry inh: -25%

What do the screens show for `CN(C1CCCCC1)S(=O)(=O)c1ccc(NC(=O)CCC(=O)O)cc1`?
HCV inh: 24%; Lassa entry inh: 2%; Vaccinia Venus: -5%; MARV entry inh: -21%

Results for CCN(c1ccccc1)S(=O)(=O)c1cc(C(=O)Nc2ccc(F)c(F)c2)ccc1F ?
HCV inh: 4.5µM*; Lassa entry inh: 14µM*; Vaccinia Venus: inconclusive; Vaccinia mCherry: inconclusive; MARV entry inh: inconclusive

Results for O=C(c1ncn[nH]1)N1CCN(c2nc(-c3ccccc3)cs2)CC1 ?
HCV inh: -22%; Lassa entry inh: 0%; Vaccinia Venus: -12%; Vaccinia mCherry: inactive; MARV entry inh: 16%

How did Cc1ccc(/C=N/NC(=O)c2cc(-c3ccncc3)nc3ccccc23)o1 do in these assays?
HCV inh: -12%; Lassa entry inh: -8%[46.1 µM]; Vaccinia Venus: -22%; Vaccinia mCherry: inconclusive; MARV entry inh: inconclusive

How did CCOC(=O)c1c(NC(=O)C2c3ccccc3Oc3ccccc32)sc(C)c1C do in these assays?
Lassa entry inh: 17%[46.1 µM]; Vaccinia Venus: -13%; Vaccinia mCherry: -4%; MARV entry inh: -1%[46.1 µM]

How did O=C(NC(c1ccc(-c2ccccc2)cc1)c1cnccn1)C1CCN(Cc2ccc(Cl)c(Cl)c2)CC1 (configuration not stated) do in these assays?
Vaccinia Venus: -20%; Vaccinia mCherry: 4%

How did O=S(=O)(N(Cc1ccccc1)[C@@H](CO)Cc1ccccc1)N(Cc1ccccc1)[C@@H](CO)Cc1ccccc1 do in these assays?
HCV inh: -2%; Vaccinia Venus: -27%; Vaccinia mCherry: -6%

What do the screens show for `COc1ccc(CCNc2ccc(C(CC(N)=O)NC(=O)Cc3ccc(Br)cc3)cc2[N+](=O)[O-])cc1` (configuration not stated)?
HCV inh: 10%; Vaccinia Venus: -9%; Vaccinia mCherry: inactive

How did CC(=O)c1c(C)[nH]c(C(=O)COC(=O)CCCOc2ccccc2)c1C do in these assays?
HCV inh: 0%; Lassa entry inh: 4%; Vaccinia Venus: -23%; Vaccinia mCherry: -19%; MARV entry inh: 11%[46.1 µM]

How did CCCCCn1c(=O)[nH]c2cc(C(=O)NCc3ccc4c(c3)OCO4)ccc2c1=O do in these assays?
HCV inh: -14%; Lassa entry inh: inconclusive; MARV entry inh: -17%

How did Nc1nn2c(-c3ccccc3)cc(=O)[nH]c2c1N=Nc1ccc(Br)cc1 do in these assays?
HCV inh: 4%; Vaccinia Venus: inconclusive; Vaccinia mCherry: 16µM*

High-throughput results deposited in PubChem BioAssay by National Center for Advancing Translational Sciences (NCATS).
